In PubChem BioAssay (NCI):
The panel holds about 83,000 compounds, 20% with a hit somewhere; the sample as a whole holds those more often.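 Percent growth is the endpoint: 0 to 100 indicates growth inhibition (40 means 60% inhibition), 0 means no net growth, and negative values indicate cell death.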 Unmarked numbers belong to inactive results. Activity calls are given as the source filed them. The calls were made as follows: active = growth percent below 10; inactive = the rest.

Test system: HL-60(TB) leukemia
Experiment: NCI-60 one-dose screen, 48 h (100 = growth as untreated, 0 = no growth, -100 = all killed)
Conditions: 10 µM unless noted

SMILES	growth
C=C1C(=O)O[C@H]2[C@H]1CC/C(Cn1cc(CNCCc3c[nH]c4ccc(Cl)cc34)nn1)=C\CC[C@@]1(C)O[C@@H]21	-55.2% (active)
C/C(=N\NC(=O)CC#N)c1cc2cc(Cl)ccc2o1	99.4%
COc1ccc2c(c1)c(-c1nc(-c3cn(C)c4ncccc34)cs1)cn2CCN	55.7%
Cn1c(C(N)=O)cc2c1-c1nc(Nc3ccccc3)ncc1CCC2	40.6%
CCCCn1c(-c2ccc(C(=O)O/N=C(\N)c3ccc4c(c3)OCO4)cc2)nc(-c2ccccc2)c1-c1ccccc1	-52.4% (active)
O=C1/C(=C/c2ccc(Cl)cc2Cl)CN(S(=O)(=O)c2ccccc2)C/C1=C\c1ccc(Cl)cc1Cl	11%
CC(=O)O[C@H]1CC[C@]2(C)[C@H]3CC[C@@H]4[C@H]5[C@H](C(C)C)CC[C@]5(C(=O)OCC(CO)(CO)N=C(N)N)CC[C@@]4(C)[C@]3(C)CC[C@H]2C1(C)C	-24.7% (active)
COc1cccc2c(=O)c3c(sc12)c(NCCN(C)C)nc1ccccc13	15.1%
Cc1cc(Nc2cc(N3CCN(C)CC3)nc(Sc3ccc(NC(=O)C4CC4)cc3)n2)n[nH]1	11.2%
C=C(CNCCc1ccc(O)cc1)[C@@H]1CC[C@]2(CO)CC[C@]3(C)[C@H](CC[C@@H]4[C@@]5(C)CCC(NCCc6ccc(O)cc6)C(C)(C)[C@@H]5CC[C@]43C)[C@@H]12 (some centres undefined)	-65.2% (active)
O=C1NC(=O)/C(=C/c2ccc(Cl)cc2Cl)N1	97%
COc1ccc(C(=O)N2N=C(c3ccc(Br)cc3)CC2c2cn(-c3ccccc3)nc2-c2ccccc2)cc1 (centres undefined)	32.7%
Clc1ccc(Nc2ccnc(NCCCNc3ccnc4cc(Cl)ccc34)n2)cc1	-72.3% (active)
COc1cc(-c2nn(-c3ccc(NC(=O)c4ccc(Cl)c(Cl)c4)cc3)cc2-c2ccncc2)ccc1Cl	33.8%
C[C@]12CC[C@@H]3c4ccc(O)cc4CC[C@H]3[C@@H]1CC[C@@H]2NS(=O)(=O)c1cccc(Br)c1	35.2%
CCC(C)(C)C(=O)O[C@H]1C[C@@H](C)C=C2C=C[C@H](C)[C@H](CC[C@@H]3CC(SCCN)CC(=O)O3)[C@H]21 (some centres undefined)	37.6%
Nc1ccn(C2O[C@H](CO)[C@@H](O)[C@H]2O)c(=O)n1 (some centres undefined)	99.7%

SMILES	growth
O=C(NC(CSSCC(NC(=O)OCc1ccccc1)C(=O)O)C(=O)O)OCc1ccccc1 (centres undefined)	14.3%
COc1ccc(C(=O)c2cc(OC)c(OC)c(OC)c2OC)cc1O	25.2%
CC(C)(C)OC(=O)N1Cc2cc3ccccc3nc2C1CO (centres undefined)	92.8%
O=C(CN1CCN(c2cc3c(cc2F)c(=O)c(C(=O)O)cn3C2CC2)CC1)Nc1ccc(C(=O)/C=C/c2ccc(Cl)cc2)cc1	134%
NC(=O)[C@@H]1Cc2ccccc2CN1C(=O)c1ccc2c(c1)Cc1ccccc1-2	72.2%
O=C1c2cc(Cl)ccc2Oc2cc([N+](=O)[O-])ccc2N1c1ccc(F)cc1F	76%
Cc1ccc(CNc2ccc3nc(CCC4CCCCC4)[nH]c3c2)cc1	14.8%
COc1ccc(Cl)cc1Nc1nc(C(F)(F)F)ccc1C(=O)N/N=C/c1ccccc1Cl	-11.3% (active)
CCOC(=O)c1c(C)nc2c(c1N)/C(=C/c1ccc(OC)cc1)C(=O)N2Cc1ccc(F)cc1	4.72% (active)
O=C(/C(=C\c1c(-c2ccccc2)[nH]c2ccccc12)S(=O)(=O)c1ccccc1)c1ccccc1	-18.2% (active)
Cc1cnc(Nc2ccc(OCCN3CCCC3)cc2)nc1NCc1ccco1	81.2%
COC1/C=C\OC2(C)Oc3c(C)c(O)c4c(O)c(c(CN(C)CCO)c(O)c4c3C2=O)NC(=O)/C(C)=C\C=C/C(C)C(O)C(C)C(O)C(C)C(OC(C)=O)C1C (centres undefined)	114%
CC(C)N1CC(=O)N2CSCC2C1=O (centres undefined)	102%
COc1ccc(C(=O)N/N=C/c2ccc(O)cc2O)cc1Nc1ccnc(C(F)(F)F)c1	14.4%
CCC(C)/C(=C\C#N)NCCCN/C(=C/C#N)C(C)CC (centres undefined)	64.6%
CCCCCCCCCCCCN1C(C)=CS/C1=C\C=C\c1scc(C)[n+]1CCCCCCCCCCCC	-32.3% (active)
COc1cc(-c2n[nH]nc2-c2ccccn2)cc(OC)c1OC	83.3%
